# Screening data (PubChem BioAssay)
# ALR H2O2 inh: human ALR oxidase inhibition via reduced H2O2; P55789; purified ALR, DTT oxidation, H2O2 HRP-luminol luminescence; inhibition, % (test concentration not listed); 290,000 tested, 3.8% active;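 active means mean replicate inhibition above about 79%, with every replicate also reaching it, limit read from the data; inconclusive means only one of the two criteria met; inactive means mean below limit and not every replicate reaching it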
# Target sequence (P55789 whole entry, looked up): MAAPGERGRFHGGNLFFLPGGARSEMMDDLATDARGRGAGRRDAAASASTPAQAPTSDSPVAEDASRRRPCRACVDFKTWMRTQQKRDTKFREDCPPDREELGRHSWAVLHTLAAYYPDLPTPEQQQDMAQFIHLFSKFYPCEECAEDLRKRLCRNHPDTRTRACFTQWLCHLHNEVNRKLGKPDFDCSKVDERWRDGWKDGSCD
# CSC inhib: blocks cancer stem cells | cancer stem cell-like cells viability, luminescence | inhibition, % at 7.5 µM | AID 2717 | 300,000 tested, 1.1% active; in the data active means inhibition above about 75%; inconclusive means no clear call, values can overlap the other calls; tested in HMLE shEcad cells
# PP1 counter: PP1-alpha (human) inhibition in PP5 counter-screen; P62136; purified PP1alpha, OMFP fluorescence; inhibition, % at 6.7 µM; 320,000 tested, 0.9% active; AID 2235;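 active means inhibition above the mean inhibition of all tested compounds plus 3 SD, computed separately for each screening campaign, cut at about 15% in these data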
# Target sequence (P62136 whole entry, looked up): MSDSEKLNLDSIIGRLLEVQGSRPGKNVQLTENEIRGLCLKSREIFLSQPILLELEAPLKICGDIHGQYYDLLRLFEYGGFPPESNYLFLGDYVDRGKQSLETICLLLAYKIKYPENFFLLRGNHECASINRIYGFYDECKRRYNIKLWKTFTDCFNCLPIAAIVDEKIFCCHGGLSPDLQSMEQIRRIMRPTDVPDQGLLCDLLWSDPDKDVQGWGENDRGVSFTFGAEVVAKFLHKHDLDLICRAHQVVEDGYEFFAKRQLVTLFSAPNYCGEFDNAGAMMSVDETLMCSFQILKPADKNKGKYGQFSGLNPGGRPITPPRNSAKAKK
# Calb FLC: C. albicans growth modulation with fluconazole | C. albicans CaCi-2 (fluconazole-resistant clinical isolate) + fluconazole, Alamar Blue growth, 48 h | growth inhibition, % (test concentration not listed) | AID 1979 | 300,000 tested, 0.57% active;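 active means growth inhibition above about 58% in most replicates, limit read from the data, passing the limit was not always enough; inconclusive means exactly half the replicates above a set limit; inactive means most replicates below a set limit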;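 further: all wells also contain fluconazole at 8 µg/ml as a sub-toxic cotreatment; 0% = median of DMSO wells and 100% = median of geldanamycin control wells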
# PP5 inh: PP5 (human) phosphatase inhibition | P53041 | purified PP5c, OMFP substrate fluorescence | inhibition, % at 6.7 µM | 320,000 tested, 0.18% active;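 active means inhibition above the campaign's mean inhibition across all tested compounds plus 3 SD, cut at about 9.5% in these data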;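 further: 0% = DMSO only and 100% = 100 µM cantharidin control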
# * = called active by the depositor; u = inconclusive; x = no result shown. Compounds with a hit are over-represented: about 5.4% of the library has one in this group of screens.
SMILES,ALR H2O2 inh,CSC inhib,PP1 counter,Calb FLC,PP5 inh
CN(CC1CCCO1)S(=O)(=O)c1ccc(C(=O)N2CCN(c3ccccc3)CC2)cc1 (stereo not given),13,-10,-4,14,1
NC(=O)c1c(NC(=S)Nc2ccc(F)cc2)sc2c1CCCC2,90*,2,-1,12,2
CC/C(=C(\c1ccc(O)cc1)c1ccc(OCCN(C)C)cc1)c1ccccc1,97*,52,-2,x,5
Nc1n[nH]c(N)c1N=Nc1cccc(F)c1,x,4,2,5,3
Cc1oc(-c2cccs2)nc1CS(=O)CC(=O)NCCc1ccccc1 (stereo not given),98*,18,-2,-4,3
N/C(=N\OC(=O)Cc1ccc([N+](=O)[O-])cc1)c1ccc([N+](=O)[O-])cc1,97*,0,5,-10,6
O=c1oc2ccccc2cc1-c1ccc(O)cc1O,99*,-1,-3,-2,-2
CCOc1ccc2nc(NC(=O)CS(=O)(=O)c3ccc(C)cc3)sc2c1,81*,-1,-3,1,3
COc1ccccc1NC(=O)CSc1nnc(C)o1,-7,-7,-5,3,1
CCC(C)N(C(=O)COC(=O)/C=C/c1ccc(O)c(OC)c1)C1CCS(=O)(=O)C1 (stereo not given),94*,-33,-1,2,2
Cc1cc(-c2c(C)[nH]n(-c3ccccc3)c2=O)n(-c2ccccc2)n1,70,-1,-3,15,2
CCN(CC)CC(=O)c1ccc(-c2ccccc2)cc1,99*,1,-6,20,2
C=CC[C@@H](CC(=O)OC(C)(C)C)C(=O)OC[C@@H]1CCCN1C(=O)[C@@H](CC=C)CC(=O)N[C@H](CO)Cc1ccccc1,-16,1,x,x,x
CN(C)c1ccc(C(=O)Nc2nc3c(s2)CCCC3)cc1,96*,3,3,14,3
O=C(O)c1nnn(-c2ccc(F)cc2F)c1-c1ccccc1,27,-5,-1,-8,-2
COc1cc(/C=N/NC(=O)c2ccc3nc[nH]c3c2)ccc1O,x,-4,1,8,0
Cc1ccc(Oc2ccc(S(=O)(=O)Nc3ccc(C(=O)O)cc3)cc2)cc1,98*,x,2,x,0
O=C(/C=C1\NC2(CCCC2)Cc2ccccc21)C(=O)N/N=C/c1ccccc1O,0,x,13,95*,-3
CCOC(=O)N/N=C/c1ccccc1OCc1ccc(Cl)cc1,1,x,2,-4,2
O=C(O)c1cc(NN=Nc2cccc(S(=O)(=O)O)c2)cc([N+](=O)[O-])c1,-2,6,0,0,0
O=C(NCc1ccc(Cl)cc1)C(=O)NCC1OCCN1S(=O)(=O)c1cccs1 (stereo not given),-7,-13,1,-1,0
CN(C)c1ccc(/C=N/NC(=O)Cn2nnc3ccccc32)cc1,99*,-19,5,-7,-4
Cn1cc(C(=O)C(=O)N2CCCC2)c2ccccc21,-7,-20,x,-18,x
O=C(Nc1ccn(Cc2ccccc2F)n1)c1ccc(COc2ccc(Br)cc2)cc1,-12,53,8,44,3
O=C1C(Cl)=C(NCC2CCCO2)C(=O)N1C1CCCCC1 (stereo not given),98*,0,3,0,1
SMILES,ALR H2O2 inh,CSC inhib,PP1 counter,Calb FLC,PP5 inh
CN1c2ccccc2C(C)(C)C12C=Nc1c(ccc3ccccc13)O2 (stereo not given),-34,23,5,38,4
CC(C)c1nc2ccc(Br)cn2c1NC1CCCC1,99*,7,1,8,2
O=C(CSc1nc2c(sc3ccccc32)c(=O)n1CCCN1CCOCC1)NCC1CCCO1 (stereo not given),x,1,-2,2,1
CC1CCCCN1S(=O)(=O)c1cn(C)c(=O)n(C)c1=O (stereo not given),-21,0,3,-5,4
CCCN1C(=O)/C(=C/c2ccc(C)s2)SC1=Nc1ccc(OC)cc1,-6,16,0,-2,3
c1ccc(CSc2nnc(-c3cccs3)n2Cc2ccco2)cc1,26,9,3,121*,1
COc1ccc(NC(=O)C(=O)NNC(=O)COc2ccc(Cl)cc2)c(OC)c1,-1,-2,3,2,1
COCCn1c(SCc2csc(-c3ccccc3)n2)nc2ccccc21,74,-7,-2,36,2
CCCOC(=O)c1ccc(NC(=O)CSC2=Nc3ccccc3C3CC=NN23)cc1 (stereo not given),97*,-4,3,10,-1
CCc1cc(C(=O)c2ccccc2)c(N)s1,99*,0,-2,-33,3
CN=c1scc(-c2ccccc2F)n1/N=C(\C)c1cccnc1,94*,11,1,-2,2
O=C(CSc1ccc2ccccc2c1)Nn1cnnc1,51,-12,-2,-6,0
CCOC(=O)NC(=O)/C(C#N)=N\Nc1ccc(Cl)cc1,x,-7,0,-2,2
ONC(=Nc1ccc(Cl)cc1)c1ccc(Cl)cc1,78*,16,-6,5,4
O=c1cc(O)nc(SCc2ccc(Cl)cc2)[nH]1,98*,-6,8,10,1
CCc1ccc(NC(=O)NNC(=O)c2cc3ccccc3cc2O)cc1,4,1,15*,u,0
COc1ccc2nc(C)cc(SCC(=O)NNC(=O)COc3cccc4ccccc34)c2c1,u,-6,0,1,5
Cc1nn(-c2ccccc2)c(N2CCCC2)c1C=O,4,-13,0,-11,-4
Cn1cc(/C=N/NC(=O)c2ccccc2O)c2ccccc21,71,-9,-1,-5,-1
CCOC(=O)c1c(NC(C)=O)sc2c(OCC(O)CN(CC)CC)c(Br)ccc12 (stereo not given),-2,25,2,-10,4
Clc1cccc(-c2nnc(SC/C=C/c3ccccc3)n2Cc2ccco2)c1,0,33,16*,6,2
CCCOc1ccc(C(=O)c2ccccc2C(=O)O)cc1OCCC,6,-1,-2,-6,3
COC(C[C@H](O)C[C@@H](O)[C@@H](C)OCc1ccccc1)OC,x,x,x,-7,x
Cc1ccc(-n2c(SCC(=O)Nc3cc(C)on3)nc3c(c2=O)SC(C)C3)cc1 (stereo not given),91*,-9,-1,-7,2
O=C(OCn1ncc(Cl)c(Cl)c1=O)c1ccc(F)cc1,6,x,-4,107*,1
Cc1ccc(-c2nn(CCC#N)cc2C=C(C#N)C#N)cc1,2,x,-2,-3,3
CCOCc1nnc(NC(=O)CSc2ccccc2)s1,-6,-2,0,-8,-1
CC/C(=C(/CC)c1ccc(O)cc1)c1ccc(O)cc1,99*,68,4,x,2
COCCn1c(=O)[nH]c2cc(C(=O)N3CCN(c4cccc(C(F)(F)F)c4)CC3)ccc2c1=O,-10,2,1,4,2
Oc1c(C(c2cccs2)N2CCN(c3ccccc3)CC2)sc2ncnn12 (stereo not given),97*,-18,2,-15,3
